The campaign covered roughly 52,000 compounds. About 4,300 (8.3%) were called active. Rule as the data show it: active = survival mostly below about 52% (no sharp cut-off); inactive = mostly above about 56%. What follows is part of a selection rich in actives, with near analogues and random picks from the rest.

The test concerns DeltatarO mutant. Put plainly: S. aureus survival, RN4220 and DeltatarO strains – OD600, teichoic acid synthesis inhibitors, primary screen (AID 463173). As to conditions: S. aureus RN4220 wild type/DeltatarO growth, OD600, 18 h, stronger effect = lower value, screened at 18.75 µg/mL (by protocol).
Turning to `Cc1ccc(C2=NN(CC(=O)NCCc3ccc(Cl)cc3)C(=O)CC2)cc1`, the survival is 117% (inactive). As for `COc1ccc(NC(=O)C(Cc2c[nH]c3ccccc23)NC(=O)OC(C)(C)C)cc1` (stereo unspecified), the figure is 48% (inactive). The value for `Cc1ccccc1CN1c2ccccc2-c2nc(SCC(=O)c3ccccc3)ncc2S1(=O)=O` was 102% (inactive); that for `Cc1ccc2c(c1)N(C(=O)CCC(=O)Nc1ccccc1Cl)CC(C)O2` (stereo unspecified) was 105% (inactive); that for `O=c1cc(-c2ccccc2)nc(SCc2nc(-c3ccc(Cl)cc3)no2)[nH]1` was 69% (inactive).

Turning to `O=C1CC(CSc2nnnn2-c2ccccc2)=NN1`, the survival is 101% (inactive).

For the molecule `CCn1c(=O)c2cc(C(=O)N3CCN(c4cccc(Cl)c4)CC3)sc2c2ccccc21`, the survival is 62% (inactive). On to `Cc1ccc2oc(=O)n(Cc3ccccc3Cl)c2c1`, for which the survival is -3% (active). With `Cc1ccccc1OCC(=O)Nc1ccc(S(=O)(=O)N(Cc2ccccc2)c2ccccc2)cc1`, the survival was 66% (inactive). The value for `CCCCNc1ccc(-c2nc(-c3ccccc3)no2)cc1[N+](=O)[O-]` was 72% (inactive); that for `CCCCNC(=O)CN1C(=O)COc2ccc(S(=O)(=O)N3CCCCCC3)cc21` was 80% (inactive). Turning to `CCOC(=O)C1CCCN(c2ncnc3c2nnn3C)C1` (stereo unspecified), the survival was 117% (inactive). For the molecule `Cc1ccc(C(=O)c2oc3ccccc3c2NC(=O)COc2ccccc2Cl)cc1`, the survival was 123% (inactive).

As for `CCN(C(=O)Cn1c(=O)n(CCCS(=O)(=O)C2CCCCC2)c(=O)c2ccccc21)c1cccc(C)c1`, the survival was 87% (inactive).

Take `Cc1cccc(CS(=O)(=O)Cc2ccc(C(=O)NCc3ccccc3)o2)c1`: the survival is 124% (inactive). For the molecule `CC1=C(C(=O)Nc2ccc(C)cc2C)C(c2cccn2C)n2ncnc2N1` (stereo unspecified), the survival was 91% (inactive). For the molecule `CCOc1ccc2nc(NC(=O)c3ccccc3)sc2c1`, the survival is 41% (active). For the molecule `Oc1ccccc1-c1nc(/C=C/c2ccccc2Cl)no1`, the survival is 67% (inactive).

Consider `COCCCNC(=O)Cn1cnc2sc(C)c(S(=O)(=O)N3CCC(C)CC3)c2c1=O`, for which the survival was 69% (inactive).

`Cc1ccc(-c2nn3c(-c4ccccc4)nnc3c3ccccc23)cc1`: the survival is 86% (inactive). As for `C#CCn1c(C2CC(=O)N(c3ccc(OCC)cc3)C2)nc2ccccc21` (stereo unspecified), the figure is 62% (inactive); as for `CCOc1ccccc1N1CCN(S(=O)(=O)c2ccc(C3CCCCC3)cc2)CC1`, 50% (inactive). As for `CCOc1ccc(Br)cc1CNCCSc1nnnn1-c1ccccc1`, the figure is 23% (active); as for `O=C(O)c1ccc(Nc2nc3ccccc3c3nncn23)cc1`, 95% (inactive).

With `COC(=O)c1ccc(NC(=O)CSc2nc(C)cc(C)c2C(=O)Nc2ccccc2)cc1`, the survival was 44% (inactive). As for `Cc1ccc(-n2c(=O)c3c(C)c(C(=O)N(C)C)sc3n(Cc3ccccc3C)c2=O)cc1C`, the figure is 98% (inactive); as for `COc1ccccc1C(=O)Nc1ccccc1C(=O)OCc1cc(=O)n2ccsc2n1`, -5% (active); as for `CCOC(=O)c1cnc2ccc(Cl)cc2c1Nc1ccc(N2CCOCC2)cc1`, 0% (active). Take `Cc1ccc(Sc2c(C)nn(-c3ccccc3)c2OC(=O)C(C)(C)C)cc1`: the survival is -10% (active). With `CCN(CC)N=Nc1ccc(S(=O)(=O)N=C(C)O)cc1`, the survival is 87% (inactive). As for `CCOc1ccc(CCNC(=O)CCCn2nc(C)c3sc4ccccc4c3c2=O)cc1`, the figure is 72% (inactive); as for `Cc1cc(C)c(NC(=O)Nc2ccc3snnc3c2)c(C)c1`, 118% (inactive); as for `CCN(CC)S(=O)(=O)c1ccc(-c2nnc(SCC(=O)Nc3nc4ccccc4s3)o2)cc1`, 66% (inactive).

In the case of `COc1ccccc1-c1nc(SCC(=O)Nc2ccc(C)c(C)c2)n[nH]1`, the survival was 43% (active). As for `COc1ccc(C(=O)Oc2ccc(C(c3c(C)[nH][nH]c3=O)c3c(C)[nH][nH]c3=O)cc2)cc1`, the figure is 80% (inactive); as for `COc1ccc(CCCc2nnc(SCC(=O)Nc3cccc(F)c3C)o2)cc1`, 39% (active); as for `COCCNc1oc(-c2ccc(OC)cc2)nc1C#N`, 54% (inactive). Turning to `CCCCC(=O)N1CCc2cc(OC)c(OC)cc2C1COc1ccc(C(=O)OCC)cc1` (stereo unspecified), the survival was 70% (inactive). As for `FC(F)(F)c1ccc2c(c1)ncc1c(-c3ccccc3)nn(-c3ccccc3)c12`, the survival is 125% (inactive). The value for `CCOC(=O)c1sc2nc(C)n(CC(=O)Nc3cccc(Cl)c3)c(=O)c2c1C` was 71% (inactive); that for `CCc1cc2c(cc(C(=O)OC)n2Cc2nc(-c3ccc(C)cc3)oc2C)s1` was 26% (active).

Take `Cc1ncc(CO)c2c1Oc1nc(-c3ccc(F)cc3)nc(SCc3ccc(F)cc3Cl)c1C2`: the survival is 58% (inactive). The value for `Cc1ccc(C(=O)CSc2nc(-c3ccccc3)nc3c2CCCC3)cc1C` was 15% (active); that for `CCc1ccccc1NC(=O)CCn1cccn1` was 135% (inactive). The value for `O=C(c1cc2ccc3cccnc3c2[nH]1)N1CCN(c2ccc(Cl)cc2)CC1` was 84% (inactive); that for `COC(=O)C1(CO)NC(c2ccccc2F)C2C(=O)N(c3ccccc3)C(=O)C21` (stereo unspecified) was 86% (inactive); that for `Cc1ccccc1C(=O)N1CCN(CCc2ccccn2)CC1` was 49% (inactive). For `CCn1c(=O)c2cc(C(=O)NCCCN(C)Cc3ccccc3)sc2c2ccccc21`, the survival is 106% (inactive). As for `CCOc1ccc(NC(=O)Cn2c(=O)n(Cc3ccc(C(=O)NCc4ccc(C)cc4)cc3)c(=O)c3ccccc32)cc1`, the survival was 75% (inactive).

For the molecule `COc1ccc(NC(=O)c2sc3nc(-c4cc5ccc(OC)cc5oc4=O)[nH]c(=O)c3c2C)cc1`, the survival was 46% (active).

For the molecule `Cc1ccc(NC(=O)COc2ccc3oc4c(c3c2)CCCC4)cc1C`, the survival is 70% (inactive). The value for `CCn1cc(C(=O)NCCc2ccc(Cl)cc2)c(=O)c2cc(S(=O)(=O)N(C)C3CCCCC3)ccc21` was 84% (inactive). As for `CCc1ccc(NC(=O)COC(=O)CCCC2=NS(=O)(=O)c3ccccc3N2)cc1`, the survival was 109% (inactive). The value for `COc1ccc(OC)c(-c2noc(N3CCN(c4ccc(Cl)cc4)CC3)n2)c1` was 88% (inactive).

Regarding `CC1C(=O)CC(c2ccco2)NC1c1ccco1` (stereo unspecified), the survival was 56% (inactive). Consider `CCOC(=O)c1cccc(NC(=O)C2CCN(S(=O)(=O)c3cn(C)cn3)CC2)c1`, for which the survival was 102% (inactive).

With `CCc1ccc(NC(=O)CSc2cn(CC(=O)N3CCCC3)c3ccccc23)cc1`, the survival is 97% (inactive).

`CCCCOc1ccc(C(C)NC(=O)c2cccc(Nc3nc4ccccc4n4nnnc34)c2)cc1` (stereo unspecified): the survival is 67% (inactive). As for `CCOc1ccc(C(c2c(O)cc(C)n(Cc3ccco3)c2=O)N2CCN(c3ccccc3)CC2)cc1` (stereo unspecified), the figure is 75% (inactive); as for `COc1cc(OC)cc(C(=O)Nc2cc3c(cc2N2CCCCC2)n(C)c(=O)n3C)c1`, 83% (inactive); as for `O=C(NCc1ccccc1)C(=O)NCC(c1ccco1)S(=O)(=O)c1ccccc1` (stereo unspecified), 76% (inactive). As for `O=C1c2ccccc2C(=O)N1COc1cccc2cccnc12`, the figure is 97% (inactive); as for `COc1ccc(N(C)C(=O)c2cn(C3CCCCC3)c(=O)c3c2c2ccccc2n3C)cc1`, 67% (inactive); as for `CC1CCN(C(=O)Cn2cc(SCc3ccccc3)c3ccccc32)CC1`, 46% (inactive).

With `CCOc1ccc(C(=O)N2CCN(c3ccccc3)CC2)cc1`, the survival is 78% (inactive). As to `CCS(=O)(=O)N1CCc2cc(C(=O)Nc3cc(C)cc(C)c3)ccc21`, the survival is 80% (inactive). As for `CCOC(=O)c1ccccc1NS(=O)(=O)c1ccc(N2CCCCS2(=O)=O)cc1`, the figure is 90% (inactive); as for `COc1cccc(-c2nc(SCc3cc(=O)c4cc(Cl)ccc4[nH]3)n[nH]2)c1`, 94% (inactive).

For the molecule `Cc1cc(Br)ccc1NC(=O)C(NS(=O)(=O)c1cccs1)c1ccccc1` (stereo unspecified), the survival is 31% (active). Turning to `Cc1cccc(-c2nc(S(=O)(=O)c3ccc(F)cc3)c(N3CCN(c4ccccc4)CC3)o2)c1`, the survival was 110% (inactive). The value for `Cc1cc2oc(C(=O)Nc3sc4c(c3C(=O)NCc3ccccc3)CCCC4)cc(=O)c2cc1C` was 39% (active); that for `Cc1cccc(CNC(=O)c2ccc3c(c2)N(C)C(=O)C2CCCCN32)c1` (stereo unspecified) was 0% (active); that for `CCCC(=O)c1ccc(OC(=O)c2c(-c3ccccc3Cl)noc2C)cc1` was 102% (inactive). The value for `COc1ccc(OC)c(-c2cc(C(=O)Nc3cnn(Cc4ccc(Cl)cc4Cl)c3)no2)c1` was 64% (inactive). As for `Cc1ccc(NC(=O)c2sc3nc4c(cc3c2N)CN(Cc2ccccc2)CC4)cc1`, the figure is 110% (inactive); as for `COc1ccc(-c2cc3nc(-c4ccc(C)cc4)cc(C(F)(F)F)n3n2)cc1`, 135% (inactive); as for `CCc1ccc(CN(Cc2ccco2)C(=O)COc2ccc(Cl)c(C)c2)cc1`, 38% (active). Consider `CCOc1ccc(C(=O)NCc2ccc3c(c2)CCN3C(=O)c2ccc(Cl)cc2)cc1`, for which the survival is 91% (inactive). `COc1ccc2c(c1)c(CC(=O)Nc1cc(C)c(OC)c(C)c1)c(C)n2C(=O)c1ccc(Cl)cc1`: the survival was 71% (inactive). As for `Cc1cccc(OCc2cc(=O)n3c(-c4ccccc4)csc3n2)c1C`, the figure is 77% (inactive); as for `CC(C)(C)NC(=O)CSc1nnc(-c2cccs2)o1`, 102% (inactive); as for `Cc1ccc(-c2nc(C)c(CCNC(=O)C(=O)Nc3ccc(C)c(Cl)c3)s2)cc1`, 74% (inactive). The value for `CCOC(=O)c1c(-c2ccc(OC)cc2)oc2ccc(OCc3ccc(F)cc3F)cc12` was 38% (active); that for `Cc1ccc(Cn2ccn(CC(=O)Nc3c(C)cc(C)cc3C)c(=O)c2=O)cc1` was 47% (inactive).

Turning to `Cc1ccc2occ(CC(=O)N(Cc3ccc(N(C)C)cc3)C3CCS(=O)(=O)C3)c2c1` (stereo unspecified), the survival is 74% (inactive). As for `Cc1ccccc1-c1nnc(SCC(=O)N2CCCc3ccccc32)o1`, the figure is 9% (active); as for `CCOc1ccc(-c2cc(C(=O)N3CCN(c4cc(Cl)ccc4C)CC3)c3ccccc3n2)cc1`, 58% (inactive). The value for `CCS(=O)(=O)N1CCc2cc(C(=O)Nc3cccc(C)c3C)ccc21` was 80% (inactive). Regarding `Cc1ccc2onc(CC(=O)N3CCN(c4cccc(C)c4C)CC3)c2c1`, the survival was 39% (active). With `CC(=O)Nc1ccc(NS(=O)(=O)c2c(C(=O)N3CCCCCC3)c(C)n(C)c2C)cc1`, the survival was 66% (inactive). For `CC(C)n1cc2c(c1-c1ccccc1Cl)c(=O)n(C)c(=O)n2C`, the survival was 89% (inactive).
